SARS PLP yeast: qHTS of Yeast-based Assay for SARS-CoV PLP; Potency, µM (top dose mostly 32.9 µM), for inactives: top-dose activity, positive = growth rescue, hits mostly activators; S. cerevisiae expressing SARS-CoV PLpro, growth rescue; 330,000 compounds, 0.19% hits; calls by dose curve; also: 0% is about no effect; nearly all actives have a fitted effect of over 55% in size
Pf growth 96h: Primary qHTS for delayed death inhibitors of the malarial parasite plastid, 96 hour incubation; P. falciparum luciferase reporter growth, 96 h; Potency, µM (highest dose often 28.7 µM), for inactives: at the top dose activity change, negative = inhibition, most hits filed as inhibitors; 320,000 compounds, 6.9% hits; AID 504834, 2011; also: % is scaled to controls: 0 for no effect and ±100 for the full control effect
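Plates of compound plus infected erythrocytes (2% hematocrit, 0.05% parasitemia final) incubate 96 hours, 37 C, 5% CO2. Detection reagent added; reduced luminescence from the parasites' luciferase reporter flags inhibition.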
Pf growth 48h: Primary qHTS for delayed death inhibitors of the malarial parasite plastid, 48 hour incubation; P. falciparum luciferase growth in erythrocytes, 48 h; Potency, µM (series often up to 28.7 µM), without a hit: at the highest dose activity change, negative = inhibition, usual class: inhibitors; 310,000 compounds, 5.9% hits; AID 504832, 2011; also: % is scaled to controls: 0 for no effect and ±100 for the full control effect
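Erythrocytes infected with P. falciparum carrying an integrated firefly luciferase reporter (2% hematocrit, 0.1% parasitemia final) were exposed to compounds in RPMI 1640 with 0.5% Albumax at 37 C, 5% CO2. Growth inhibition was scored as reduced luminescence.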
AMA1 RON2 block: qHTS for Inhibitors of AMA1-RON; Towards Development of Antimalarial Drug Lead: Primary Screen; 360,000 compounds, 0.2% hits; Plasmodium falciparum AMA1 (3D7) - RON2 peptide interaction; Potency, µM (top dose mostly 58.2 µM), inactives show at the top dose activity change, negative = inhibition, hits mostly inhibitors; AlphaScreen AMA1-biotinylated RON2 peptide binding;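 also: 0% = vehicle wells and -100% = peptide control; nearly all actives have a fitted effect of over 45% in size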
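AMA1 (3D7) with his tag at 25 nM final met compounds first, then biotinylated RON2 peptide at 25 nM; detection used donor plus acceptor beads, 10 µg/mL apiece, read by AlphaScreen after 30 min at room temperature.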
An asterisk follows results filed as active; u = inconclusive; x = no result shown; [ ] = another dose, or the depositor's remark. A selection: hits, their analogues and other compounds. The true share with any hit is near 9.4%. Unless noted, calls follow the shape of the dose curve; as a rule, active = well fitted curve in the direction sought with a large enough effect; inconclusive = small, poorly fitted or top-dose-only effect, or another doubt; inactive = no such curve, though single readings can be large; an effect the other way counts as inactive or inconclusive. Potency is read from the fitted curve at half-maximal effect.

SMILES	SARS PLP yeast	Pf growth 96h	Pf growth 48h	AMA1 RON2 block
CCOC(=O)c1cnc2ccc(OC)cc2c1NCCc1ccc(OC)c(OC)c1	18%	u	2.6µM*	16%
COc1ccc(NC(=O)CN2CCN(C(=O)C3CCCO3)CC2)c(OC)c1 (stereo not drawn)	-1%	-24%	-20%	1%
Cc1ccc(C(=O)Nc2ccccc2C(=O)NCc2cccnc2)cc1	-2%	10µM*	u	0%
CCCCNC(=O)c1cc2c(=O)n3cccc(C)c3nc2n(CCN2CCOCC2)c1=N	4%	u	3.7µM*	2%
CCCCCc1cc(=O)oc2c(C(CCN3CCCC(C)C3)c3ccc(OC)cc3)c(OC)cc(OC)c12 (stereo not drawn)	1%	3.3µM*	u	-16%
COc1ccc(N2CC(C(=O)NCCc3c[nH]c4ccccc34)CC2=O)cc1 (stereo not drawn)	-4%	u	2%	0%
CCOc1ccc(NC(=O)Nc2cc(OCC(F)(F)F)cc(OCC(F)(F)F)c2)cc1	20%	1.9µM*	0.83µM*	-16%
Fc1ccccc1C1c2cccn2CCN1C(=S)Nc1cccc(Br)c1 (stereo not drawn)	-3%	-27%	9.3µM*	9%
CCOc1ncccc1C(=O)OCC(=O)NCCc1ccccc1	-6%	13%	x	-11%
CCC1CCCCN1CCCNC(=O)C1CC(=O)N(CCc2ccccc2)C1 (stereo not drawn)	1%	u	-12%	5%
O=C(Nc1cccc(Br)c1)c1ccn[nH]1	-36%	0.66µM*	78%	-8%
Cc1ccc(C2(c3ccc(C)cc3)CC2C(=O)NCc2cccnc2)cc1 (stereo not drawn)	0%	1.9µM*	-26%	-16%
CCNc1nc(Oc2ccc(=O)n(C)n2)nc(N2CCOCC2)n1	2%	u	9%	-3%
Cc1nn(-c2cccc(Cl)c2)nc1C(=O)Nc1cccc(C(=O)NC2CC2)c1	-4%	u	15µM*	-10%
Clc1ccc(CSc2nc3ccncc3[nH]2)cc1	-26%	4.7µM*	x	-8%
Cn1cc(CC(=O)Nc2cccc(C#N)c2)c2ccccc21	-4%	u	x	-8%
O=S(=O)(O)c1cccc(N=Nc2c(O)ccc3ccccc23)c1	-1%	10µM*	u	-25%
O=[N+]([O-])c1ccccc1S(=O)(=O)N1CCCCC1	20%	0%	25%	-1%
COc1ccc2c3c1O[C@H]1[C@@H](O)C=C[C@H]4C(C2)NCCC341 (stereo partly drawn)	x	0.17µM*	-12%	x
CC(C)OCCCNC(=O)c1c(N)n(CC2CCCO2)c2nc3ccccc3nc12 (stereo not drawn)	-3%	u	3.3µM*	21%
Cn1ncc2c(NCCO)nc(Cl)nc21	x	x	x	7%
Cc1nn2c(NCC(C)C)c3c(nc2c1-c1ccccc1)CCC3	5%	u	u	15%
O=C(COC(=O)c1ccccc1Nc1ccccc1)NCc1ccccc1Cl	-11%	13µM*	-13%	12%
CCN1CCN(S(=O)(=O)c2cnc(Cl)c(Br)c2)CC1	-6%	u	-12%	4%
O=C1C2CCCN2C(c2cccnc2)N1c1ccc(Cl)c(Cl)c1 (stereo not drawn)	-7%	134%	u	1%
SMILES	SARS PLP yeast	Pf growth 96h	Pf growth 48h	AMA1 RON2 block
CCOC(=O)Nc1ccc2c(c1)N(C(=O)N1CCN(C)CC1)c1ccccc1CC2	-1%	0%	12µM*	-2%
Cc1nc(N2CCCCC2)c2c(C)c(C(=O)Nc3ccccc3C(F)(F)F)sc2n1	-2%	u	9.3µM*	-14%
COc1ccc(-c2nncnn2)cc1	-122%	6.6µM*	u	-17%
COc1ccc(C(=O)NC(=S)N2C[C@H]3C[C@H](C2)c2cccc(=O)n2C3)cc1OC	3%	u	3%	55%
Cc1ccc(S(=O)(=O)N2CCCCC2)cc1NC(=O)CN1CC=C(c2ccccc2)CC1	5%	10µM*	u	2%
Cc1ccc(S(=O)(=O)N2CCN(C(=O)c3n[nH]c(=O)c4ccccc34)CC2)cc1	0%	-25%	0%	0%
CCOc1ccc(/C=N/NC(=O)Cc2csc(Nc3cccc(C(F)(F)F)c3)n2)cc1	-8%	x	9.3µM*	-4%
C=CCOc1ccc(/C=C2\SC(=Nc3cccnc3)NC2=O)cc1	0%	10µM*	u	4%
CNC(=O)OC(C)CNS(=O)(=O)c1ccc(C)cc1 (stereo not drawn)	2%	12µM*	11%	-1%
Cc1cccc(-n2nnnc2SCC(=O)c2cc(C)n(CC3CCCO3)c2C)c1 (stereo not drawn)	-2%	u	-24%	-6%
Oc1ccc2ccccc2c1N=Nc1ccccn1	-22%	6.6µM*	u	10µM*
[O-]/C(=C(\C(=S)Nc1ccc(SC(F)F)cc1)[n+]1ccccc1)c1cc(Cl)ccc1Cl	-4%	-11%	-14%	-25%
C[N+](C)(C)CCOC(=O)C(O)(c1ccccc1)c1ccccc1	x	11µM*	0%	x
COc1cc(S(=O)(=O)N2CCOCC2)c(OC)c(S(=O)(=O)N2CCOCC2)c1	x	x	x	3%
CCn1cc(C(=O)NCCc2ccc(Cl)cc2)c(=O)c2ccc(C)nc21	0%	8%	-3%	13%
CSCCC(NC(=O)CCC(=O)OCC(=O)[C@@]1(O)CCC2[C@@H]3CCC4=CC(=O)C=C[C@]4(C)C3[C@@H](O)C[C@@]21C)C(=O)O (stereo partly drawn)	0%	u	5.2µM*	0%
Cc1nc2cc(F)ccc2n1C1CCN(Cc2nnnn2CCc2ccccc2)CC1	3%	u	9.3µM*	-6%
O=C(COC(=O)c1cncc(Br)c1)NC1CCCCC1	-2%	79%	u	-3%
Cc1cccc(CS(=O)(=O)Cc2ccc(C(=O)NCc3cccnc3)o2)c1	10%	1.9µM*	-2%	2%
Nc1ncnc2c1ncn2CCc1ccccc1	1%	u	22%	3%
O=C(NC(=S)N1CCN(C/C=C/c2ccccc2)CC1)c1ccc(F)cc1	1%	u	10µM*	17%
O=C(NC(C(=O)N/N=C/c1ccccc1)c1n[nH]c(=O)c2ccccc12)c1ccccc1 (stereo not drawn)	3%	29%	u	-3%
CCOC(=O)c1nn(-c2ccccc2C)c2nc(Nc3ccccc3)cc(=O)n12	7%	12%	5%	-10%
CC(Oc1ccc(Cl)cc1)c1ccnn1S(=O)(=O)c1ccc(Cl)cc1 (stereo not drawn)	22%	5%	u	28%
COc1ccc(N(CC(=O)NCc2ccc(F)cc2)S(=O)(=O)c2c(C)noc2C)cc1	-2%	10µM*	5%	-6%
CCOC1OC2C(CO)OC(n3cnc4c(N)ncnc43)C2O1 (stereo not drawn)	2%	4.7µM*	0%	-7%

Screens deposited in PubChem by National Center for Advancing Translational Sciences (NCATS).
